Assay results as given in the supplement of paper PMC10127200.
Where a name gives a salt, the structure may show the parent alone.

Key:
Assay in all cases: Euclidean distance of Cell Painting phenotypic profile (signed KS, 77 features) to DMSO centroid (dimensionless distance); 5 or 10 uM (library dependent); higher = stronger phenotypic change vs DMSO (phenoactivity)
Settings in all cases: 48 h
[1] = tested on: 786-O
In short: (§1)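 Phenoactivity is defined as the Euclidean distance from a compound profile to the median vehicle profile. Each profile comprised 77 Harmony features, scored as signed Kolmogorov-Smirnov statistics versus same-plate vehicle wells, then plate-position corrected, correlation-weighted and replicate-averaged at the top dose. Five cancer lines and one healthy fibroblast line were exposed to library compounds for 48 h at 10 or 5 uM (0.1% DMSO final).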

[2] = tested on: A549
In short: as §1

[3] = tested on: FB
In short: as §1

[4] = tested on: HEPG2
In short: as §1

[5] = tested on: OVCAR4
In short: as §1

Compound | Euclidean distance [1] | Euclidean distance [2] | Euclidean distance [3] | Euclidean distance [4] | Euclidean distance [5]
Cc1ccc(Sc2ccccc2N2CCNCC2)c(C)c1 [Vortioxetine] | 2.68 | 2.71 | 2.68 | 5.06 | 2.43
CCC(NC(C)C)C(O)c1ccc(O)c(O)c1 (stereo not given) [Isoetharine Mesylate] | 0.478 | 0.789 | 1.18 | 0.832 | 1.01
CC(C)Oc1ccc(-c2nn([C@@H](C)c3oc4ccc(F)cc4c(=O)c3-c3cccc(F)c3)c3ncnc(N)c23)cc1F [umbralisib (TGR-1202)] | 1.11 | 1.14 | 1.9 | 1.81 | 0.974
COc1ccc2[nH]c([S@@+]([O-])Cc3ncc(C)c(OC)c3C)nc2c1 [Esomeprazole sodium] | 0.925 | 0.792 | 0.681 | 1.32 | 0.926
C[C@H](CCC(=O)O)[C@H]1CC[C@H]2[C@@H]3[C@@H](O)C[C@@H]4C[C@H](O)CC[C@]4(C)[C@H]3CC[C@]12C [Ursodiol] | 1.16 | 0.853 | 1.04 | 0.517 | 0.943
CS(=O)(=O)c1ccc(Oc2cc(F)cc(C#N)c2)c2c1[C@H](O)C(F)(F)C2 | 1.1 | 1.02 | 1.28 | 0.605 | 1.38
CCCCCCCCCC(=O)N[C@@H](Cc1c[nH]c2ccccc12)C(=O)N[C@H](CC(N)=O)C(=O)N[C@@H](CC(=O)O)C(=O)N[C@@H]1C(=O)NCC(=O)N[C@@H](CCCN)C(=O)N[C@@H](CC(=O)O)C(=O)N[C@H](C)C(=O)N[C@@H](CC(=O)O)C(=O)NCC(=O)N[C@H](CO)C(=O)N[C@@H]([C@H](C)CC(=O)O)C(=O)N[C@@H](CC(=O)c2ccccc2N)C(=O)O[C@@H]1C [Daptomycin] | 1.06 | 0.544 | 0.795 | 0.461 | 1.14
CC(=O)[C@@]1(O)CC[C@H]2[C@@H]3CCC4=CC(=O)CCC4=C3[C@@H](c3ccc(N(C)C)cc3)C[C@@]21C [Ulipristal] | 0.949 | 1.22 | 1.05 | 1.13 | 0.761
CN1CC[C@@H](NC(=O)Nc2ccc(C#N)cc2)C[C@@H]1c1nc2ccccc2[nH]1 | 2.28 | 1.79 | 3.81 | 1.1 | 1.73
CNCCCC1c2ccccc2C=Cc2ccccc21 [Protriptyline hydrochloride] | 1.15 | 0.784 | 1.82 | 1.74 | 0.952
O=c1[nH]nc2c3c(cccc13)N=C(CN1Cc3ccccc3C1)N2 | 0.985 | 1.29 | 1.31 | 2.35 | 1.42
C=C1CC[C@@H]2[C@](C)(CO)[C@H](O)CC[C@@]2(C)[C@@H]1C/C=C1/C(=O)OC[C@H]1O [Andrographolide] | 2.41 | 1.6 | 1.96 | 1.62 | 1.67
NS(=O)(=O)c1cc2c(cc1Cl)NC(C(Cl)Cl)NS2(=O)=O (stereo not given) [Trichlormethiazide] | 1.14 | 0.794 | 0.859 | 0.531 | 0.98
COc1ccc(-n2nc(C(N)=O)c3c2C(=O)N(c2ccc(N4CCCCC4=O)cc2)CC3)cc1 [Apixaban] | 2.4 | 2.33 | 3.79 | 1.17 | 2.13
CNC(=O)c1cc(COc2nnc(Nc3ccc(Cl)cc3)c3ccoc23)ccn1 [Telatinib] | 1.21 | 0.814 | 2.01 | 1.41 | 1.74
CCCNC(C)C(=O)Nc1c(C)csc1C(=O)OC (stereo not given) [Articaine HCl] | 1.24 | 0.941 | 0.813 | 0.87 | 1.06
CC(C)[C@H]1C(=O)N[C@@H](CCCN=C(N)N)C(=O)NCC(=O)N[C@@H](CC(=O)O)C(=O)N[C@H](Cc2ccccc2)C(=O)N1C | 4.91 | 2.03 | 1.25 | 4.74 | 2.44
COc1ccc2cc1Oc1ccc(cc1)C[C@H]1c3cc(c(OC)cc3CCN1C)Oc1c(OC)c(OC)cc3c1[C@H](C2)N(C)CC3 [Tetrandrine] | 4.3 | 4.1 | 2.97 | 1.84 | 2.11
CCOC(=O)C1=C(C)NC(C)=C(C(=O)OC)C1c1cccc(Cl)c1Cl (stereo not given) [Felodipine] | 1.02 | 1.19 | 0.651 | 0.85 | 0.942
C[C@]12C=CC(=O)C=C1CC[C@@H]1[C@@H]2C(=O)C[C@@]2(C)[C@H]1CC[C@]2(O)C(=O)CO [Prednisone] | 2.09 | 2.37 | 2.39 | 1.49 | 2.03
CSc1ccc(OCc2ncc([N+](=O)[O-])n2C)cc1 [Fexinidazole] | 1.24 | 1.03 | 0.976 | 0.857 | 1.16
Cc1ccc(C(=O)Nc2ccc(CN3CCN(C)CC3)c(C(F)(F)F)c2)cc1C#Cc1cnc2[nH]ncc2c1 [GZD824 Dimesylate] | 4.23 | 4.68 | 5.04 | 5.49 | 4.87

Compound | Euclidean distance [1] | Euclidean distance [2] | Euclidean distance [3] | Euclidean distance [4] | Euclidean distance [5]
Nc1ccncc1N [3.4-Diaminopyridine] | 1.58 | 1.24 | 1.38 | 0.828 | 1.15
COc1ccc2cc3[n+](cc2c1OC)CCc1cc2c(cc1-3)OCO2 [Berberine chloride] | 1.19 | 1.36 | 2.07 | 1.41 | 1.31
CC1CCC(C(C)C)C(O)C1 (single isomer, unassigned; (-)) [(-)-Menthol] | 0.7 | 0.703 | 0.797 | 0.699 | 0.955
CC1(C)[C@@H](O[C@H]2O[C@H](C(=O)O)[C@@H](O)[C@H](O)[C@H]2O[C@@H]2O[C@H](C(=O)O)[C@@H](O)[C@H](O)[C@H]2O)CC[C@]2(C)[C@H]3C(=O)C=C4[C@@H]5C[C@@](C)(C(=O)O)CC[C@]5(C)CC[C@@]4(C)[C@]3(C)CC[C@@H]12 [Glycyrrhizin (Glycyrrhizic Acid)] | 1.52 | 0.67 | 1.38 | 0.607 | 1.47
C=C(C)[C@@H]1CC=C(CO)CC1 [Perillyl alcohol] | 0.887 | 0.815 | 0.953 | 1.09 | 1.74
CC(C)(C)NC[C@H](O)COc1nsnc1N1CCOCC1 [Timolol Maleate] | 1.22 | 0.771 | 0.609 | 0.591 | 1.76
COC(=O)CCc1ccc(OCC(O)CNC(C)C)cc1 (stereo not given) [Esmolol HCl] | 0.978 | 0.415 | 0.525 | 0.386 | 1.12
Cc1cc(Nc2cc(N)ncn2)c(=O)n2c1C(=O)NC21CCCCC1 | 0.779 | 0.866 | 1.08 | 0.427 | 1.18
CC(C(=O)O)c1ccc(-c2ccccc2)c(F)c1 (stereo not given) [Flurbiprofen] | 0.962 | 0.696 | 1.21 | 0.393 | 1.27
COc1c2occc2cc2ccc(=O)oc12 [Methoxsalen] | 0.745 | 0.658 | 0.948 | 0.988 | 1.08
CN(C)CCOC(c1ccccc1)c1ccccc1 [Diphenhydramine HCl] | 0.916 | 0.411 | 0.777 | 0.793 | 0.518
CNC(=O)c1ccc(Nc2ncc(C(F)(F)F)c(NCc3nccnc3N(C)S(C)(=O)=O)n2)cc1 | 1.58 | 1.6 | 2.06 | 0.842 | 1.85
CN[C@@H](C)C(=O)N[C@H](C(=O)N1CCC[C@H]1c1nc(C(=O)c2ccc(F)cc2)cs1)C1CCCCC1 | 1.14 | 1.17 | 1.22 | 1.51 | 2.13
CCOC(=O)N[C@@H]1CC[C@@H]2[C@@H](C1)C[C@H]1C(=O)O[C@H](C)[C@H]1[C@H]2/C=C/c1ccc(-c2cccc(F)c2)cn1 [Vorapaxar] | 1.81 | 1.29 | 2.37 | 1.49 | 1.31
COC(=O)C1=C(C#N)NC(C)=C(C(=O)OC(C)C)C1c1cccc([N+](=O)[O-])c1 (stereo not given) [Nilvadipine] | 1.2 | 0.818 | 1.19 | 0.907 | 1.34
CC(C)C[C@H](NC(=O)[C@@H](O)[C@H](N)Cc1ccccc1)C(=O)O [Bestatin] | 1.08 | 0.773 | 1.11 | 0.637 | 1.09
O=c1c(-c2ccc(O)cc2)coc2c([C@@H]3O[C@H](CO)[C@@H](O)[C@H](O)[C@H]3O)c(O)ccc12 [Puerarin] | 0.929 | 0.728 | 0.661 | 0.584 | 1.35
CCOC(=O)[C@H](CCc1ccccc1)N[C@H]1CCc2ccccc2N(CC(=O)O)C1=O [Benazepril] | 0.912 | 0.486 | 0.851 | 0.54 | 1.04
CC1(C)S[C@@H]2[C@H](NC(=O)C(C(=O)O)c3ccccc3)C(=O)N2[C@H]1C(=O)O (stereo not given in full) [Carbenicillin disodium] | 1.39 | 1.07 | 0.969 | 0.836 | 1.76
c1ccc(C2CN3CCSC3=N2)cc1 (stereo not given) [Tetramisole HCl] | 1.45 | 0.708 | 1.19 | 1.31 | 1.25
O=C1N=C(O)NC1(c1ccccc1)c1ccccc1 [Phenytoin Sodium] | 0.861 | 0.644 | 0.99 | 0.976 | 0.588
C[C@]12C=CC(=O)C=C1CC[C@H]1[C@@H]3C[C@@H](O)[C@](O)(C(=O)CO)[C@@]3(C)C[C@H](O)[C@@]12F [Triamcinolone] | 0.975 | 1.88 | 1.81 | 1.35 | 1.94
